Assay results reported in PubChem BioAssay (Tox21).
Where “and” joins values, the source holds several entries; their conditions need not be identical. Identical values can stand only once. Records with an inconclusive call do not appear. Calls of active or inactive are those of the source. Unless noted, the call rests on the fitted dose curve; in most records, active means well fitted curve in the direction sought with a large enough effect in the repeat runs; inconclusive means weak or mixed curves; inactive means no such curve, though single readings can be large; an effect the other way counts as inactive or inconclusive.

Assays:
[1] = qHTS assay to identify small molecule agonists of the hypoxia (HIF-1) signaling pathway - cell viability counter screen (AID 1224844; calls by dose curve; further: nearly all actives have a fitted effect of over 50% in size)
Outline: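 HRE-bla ME-180 cells, 2,000/well in 0.5% dialyzed FBS medium, treated 17 h at 37C with compounds. Viability read in the same wells as the bla reporter, by CellTiter-Glo luminescence after 30 min at room temperature.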

[2] = qHTS assay to identify small molecule agonists of H2AX (AID 1224845; active means well fitted activation curve with a large enough effect in the signal ratio in the repeat runs, not every such curve was filed as active; the % refers to the signal ratio)
Outline: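 Wild-type CHO-K1 cells plated overnight, then exposed 3 hr at 37C to compounds at 15 concentrations (0.76% DMSO). Lysed, then HTRF anti-pH2AX(S139)-cryptate/anti-H2AX-d2 detection after 24 hr at room temperature; emissions 665 and 620 nm.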

[3] = qHTS assay to identify small molecule agonists of the hypoxia (HIF-1) signaling pathway (AID 1224846; active means well fitted activation curve with a large enough effect in the signal ratio in the repeat runs, not every such curve was filed as active; the % refers to the signal ratio)
Outline: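 HRE-bla ME-180 beta-lactamase reporter cells in medium with 0.5% dialyzed FBS, pre-incubated 5 h then exposed to compounds 17 h at 37C, 5% CO2; reporter induction read with CCF4-AM FRET substrate.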

[4] = qHTS assay to identify small molecule agonists of H2AX - cell viability counter screen (AID 1224847; calls by dose curve; further: top concentration of the series differs between compounds; nearly all actives have a fitted effect of over 30% in size)
Outline: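 Counter-screen for viability: CellTiter-Glo ATP luminescence read after 3 h compound treatment (15-point titration, 0.76% DMSO final) of CHO-K1 cells at 37C, with 30 min room-temperature reagent incubation.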

[5] = qHTS RealTime-Glo MT Cell Viability Assay in HepG2 cells - 24 hour (AID 1224867); further: nearly all actives have a fitted effect of over 50% in size
Outline: (§1)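 Luminescence read-out: viable HepG2 cells reduce a prosubstrate to a NanoLuc substrate, giving a signal proportional to live cell number. Reads taken at 0, 8, 16, 24, 32 and 40 h of compound exposure at 37 C.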

[6] = qHTS RealTime-Glo MT Cell Viability Assay in HEK293 cells - 32 hour (AID 1224868); further: nearly all actives have a fitted effect of over 50% in size; further: potency means the concentration at half of the fitted maximal effect
Outline: (§2)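 Nonlytic real-time viability readout: viable cells convert prosubstrate to NanoLuc substrate, giving luminescence proportional to live cell number. HEK293, 600 cells/well, compound added after 5 h, continuous culture at 37 C.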

[7] = A CellTox Green Cytotoxicity Assay to monitor cytotoxicity in HEK293 cells - 0 hour (AID 1224869); further: nearly all actives have a fitted effect of over 50% in size
Outline: (§3)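 HEK293 cells, 600/well, were preincubated 5 hours and then exposed to compounds at 37 C for up to 40 hours. A cell-impermeant cyanine dye staining dead-cell DNA was read by fluorescence at 0, 8, 16, 24, 32 and 40 h time points.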

[8] = qHTS RealTime-Glo MT Cell Viability Assay in HepG2 cells - 40 hour (AID 1224870); further: nearly all actives have a fitted effect of over 50% in size
Outline: (§4)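 HepG2 cells mixed with RealTime-Glo MT reagents (NanoLuc plus cell-permeant prosubstrate) were seeded at 600 cells/well, incubated 5 h at 37 C/5% CO2, then pinned with compounds in DMSO; nonlytic luminescence tracked viability during 40 h treatment.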

[9] = A CellTox Green Cytotoxicity Assay to monitor cytotoxicity in HEK293 cells - 40 hour (AID 1224871); further: nearly all actives have a fitted effect of over 45% in size
Outline: as §3

[10] = qHTS RealTime-Glo MT Cell Viability Assay in HEK293 cells - 16 hour (AID 1224872); further: nearly all actives have a fitted effect of over 50% in size; further: potency means the concentration at half of the fitted maximal effect
Outline: as §2

[11] = qHTS RealTime-Glo MT Cell Viability Assay in HepG2 cells - 8 hour (AID 1224873); further: nearly all actives have a fitted effect of over 55% in size
Outline: as §4

[12] = qHTS RealTime-Glo MT Cell Viability Assay in HEK293 cells - 40 hour (AID 1224874); conditions: RealTime-Glo luminescence; max response: stronger effect = lower value; further: nearly all actives have a fitted effect of over 50% in size; further: potency means the concentration at half of the fitted maximal effect
Outline: (§5)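 600 cells/well were plated with the nonlytic NanoLuc/prosubstrate reagent, pre-incubated 5 h, then given 23 nL of compound in DMSO. Incubation at 37 C for 40 h, with luminescence from viable-cell-reduced substrate read repeatedly from 0 h.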

[13] = A CellTox Green Cytotoxicity Assay to monitor cytotoxicity in HEK293 cells - 24 hour (AID 1224875); further: series mostly up to about 77 µM; nearly all actives have a fitted effect of over 45% in size
Outline: as §3

[14] = A CellTox Green Cytotoxicity Assay to monitor cytotoxicity in HepG2 cells - 16 hour (AID 1224876); further: nearly all actives have a fitted effect of over 45% in size
Outline: (§6)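 HepG2 cells, 600/well, preincubated 5 h with CellTox Green dye, then exposed to Tox21 compounds in DMSO at 37 C for up to 40 h. Dead-cell DNA fluorescence read at the indicated time point.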

[15] = qHTS RealTime-Glo MT Cell Viability Assay in HepG2 cells - 32 hour (AID 1224877); further: nearly all actives have a fitted effect of over 55% in size
Outline: as §1

[16] = A CellTox Green Cytotoxicity Assay to monitor cytotoxicity in HepG2 cells - 24 hour (AID 1224878); further: nearly all actives have a fitted effect of over 45% in size
Outline: as §6

[17] = A CellTox Green Cytotoxicity Assay to monitor cytotoxicity in HepG2 cells - 40 hour (AID 1224879); further: nearly all actives have a fitted effect of over 40% in size
Outline: as §6

[18] = qHTS RealTime-Glo MT Cell Viability Assay in HEK293 cells - 0 hour (AID 1224880)
Outline: as §5

[19] = target: Thyrotropin receptor (Homo sapiens) (UniProt P16473); experiment: qHTS assay to identify small molecule agonists of the thyroid stimulating hormone receptor (TSHR) signaling pathway (AID 1224843; calls by dose curve; further: nearly all actives have a fitted effect of over 45% in size)
Outline: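 Cell line HEK293 with TSHR; density 800/well. Exposure 30 min RT. Readout HTRF cAMP (cAMP-d2/anti-cAMP-cryptate), 1 h RT before reading.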

[20] = qHTS assay to identify small molecule antagonists of the estrogen related receptor (ERR) signaling pathway from Tox21 library (AID 1224848); further: nearly all actives have a fitted effect of over 50% in size
Outline: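 Screening used an ERR reporter line supplied by NTP, exposed for 18 h at 37 C to library compounds delivered in DMSO. Signal was luciferase luminescence developed with ONE-Glo at room temperature for 30 min.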
On the % scale 0 is the no-effect control and ±100 the full control effect.

Chain of Thyrotropin receptor (Homo sapiens) (P16473 whole entry, looked up): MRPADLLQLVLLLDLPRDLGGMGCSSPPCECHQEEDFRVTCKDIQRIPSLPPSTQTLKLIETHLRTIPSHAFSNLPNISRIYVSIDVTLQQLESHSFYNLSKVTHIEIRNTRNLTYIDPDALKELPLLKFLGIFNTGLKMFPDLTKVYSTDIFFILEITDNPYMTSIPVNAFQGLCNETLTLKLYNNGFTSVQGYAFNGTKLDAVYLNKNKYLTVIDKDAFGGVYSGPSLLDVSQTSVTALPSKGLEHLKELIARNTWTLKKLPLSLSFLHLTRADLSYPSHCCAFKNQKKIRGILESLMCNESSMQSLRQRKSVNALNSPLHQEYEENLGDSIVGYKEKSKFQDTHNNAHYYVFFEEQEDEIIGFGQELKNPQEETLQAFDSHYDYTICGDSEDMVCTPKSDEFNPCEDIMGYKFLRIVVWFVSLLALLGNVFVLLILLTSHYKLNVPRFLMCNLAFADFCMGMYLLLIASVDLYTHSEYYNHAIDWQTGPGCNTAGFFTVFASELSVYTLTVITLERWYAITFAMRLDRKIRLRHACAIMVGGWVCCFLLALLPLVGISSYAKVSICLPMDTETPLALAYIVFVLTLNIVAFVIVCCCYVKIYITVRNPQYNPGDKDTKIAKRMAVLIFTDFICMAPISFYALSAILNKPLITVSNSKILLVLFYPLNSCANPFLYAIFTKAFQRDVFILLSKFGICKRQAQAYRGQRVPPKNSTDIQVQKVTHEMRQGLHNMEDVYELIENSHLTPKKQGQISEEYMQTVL

CCO[Si](CCC#N)(OCC)OCC
inactive: outcome [1] | outcome [2] | outcome [3] | outcome [4] | Potency [5] | Potency [6] | outcome [7] | outcome [8] | Potency [9] | Potency [10] | Potency [11] | max response [12] 7.39% and 2.23% | Potency [13] | outcome [14] | outcome [15] | Potency [16] | Potency [17] | outcome [18]

COc1ccccc1OCC(O)CO (configuration not stated)
inactive: outcome [19] | outcome [1] | outcome [2] | outcome [4] | Potency [5] | Potency [6] | outcome [7] | outcome [8] | Potency [9] | Potency [10] | Potency [11] | max response [12] 1.4% and 1.84% | Potency [13] | outcome [14] | outcome [15] | Potency [16] | Potency [17] | outcome [18]

COc1cc(OC)c(C(=O)CCCN2CCCC2)c(OC)c1
inactive: outcome [19] | outcome [1] | outcome [2] | outcome [4] | Potency [5] | Potency [6] | outcome [7] | outcome [8] | Potency [9] | Potency [10] | Potency [11] | max response [12] -11.2% and -1.98% | Potency [13] | outcome [14] | outcome [15] | Potency [16] | Potency [17] | outcome [18]

C=CCCCCCCCCC(=O)O
inactive: outcome [19] | outcome [1] | outcome [2] | outcome [3] | outcome [4] | Potency [5] | Potency [6] | outcome [7] | outcome [8] | Potency [9] | Potency [10] | Potency [11] | max response [12] 12.5% and 0.601% | Potency [13] | outcome [14] | outcome [15] | Potency [16] | Potency [17] | outcome [18]

Brc1ccc(Br)c(Br)c1
inactive: outcome [19] | outcome [1] | outcome [2] | outcome [3] | outcome [4] | Potency [5] | Potency [6] | outcome [7] | outcome [8] | Potency [10] | Potency [11] | max response [12] -6.36% and -22.4% | outcome [14] | outcome [15] | Potency [16] | Potency [17] | outcome [18]

C[C@]12CCC(=O)C=C1CC[C@@H]1[C@@H]2[C@@H](O)C[C@@]2(C)[C@H]1CC[C@]2(O)C(=O)CO
inactive: outcome [19] | outcome [1] | outcome [2] | outcome [4] | outcome [7] | Potency [9] | Potency [13] | outcome [14] | Potency [16] | Potency [17]

CN(C)c1ccc(Cc2ccc(N(C)C)cc2)cc1
active: Potency [6] 22 µM and 21.9 µM | Potency [10] 21.9 µM | Potency [12] 19.6 µM and 24.5 µM
inactive: outcome [1] | outcome [2] | outcome [3] | Potency [5] | outcome [7] | outcome [8] | Potency [9] | Potency [11] | Potency [13] | outcome [14] | outcome [15] | Potency [16] | Potency [17] | outcome [18]

CC(C)(C#N)c1cc(Cn2cncn2)cc(C(C)(C)C#N)c1
inactive: outcome [1] | outcome [2] | outcome [3] | outcome [4] | outcome [20] | Potency [5] | Potency [6] | outcome [7] | outcome [8] | Potency [9] | Potency [10] | Potency [11] | max response [12] 0.713% and 4.85% | Potency [13] | outcome [14] | outcome [15] | Potency [16] | Potency [17] | outcome [18]

O=C(O)c1ccc(C(=O)O)c(C(=O)O)c1
inactive: outcome [19] | outcome [1] | outcome [2] | outcome [4] | outcome [20] | Potency [5] | Potency [6] | outcome [7] | outcome [8] | Potency [9] | Potency [10] | Potency [11] | max response [12] -1.73% and 1.6% | Potency [13] | outcome [14] | outcome [15] | Potency [16] | Potency [17] | outcome [18]

O=C1c2ccccc2CCc2ccccc21
inactive: outcome [19] | outcome [1] | outcome [3] | outcome [4] | outcome [20] | Potency [5] | Potency [6] | outcome [7] | outcome [8] | Potency [9] | Potency [10] | Potency [11] | max response [12] -14.3% and 0.842% | Potency [13] | outcome [14] | outcome [15] | Potency [16] | Potency [17] | outcome [18]

CC(=O)Oc1ccc(C)cc1
inactive: outcome [1] | outcome [2] | outcome [3] | outcome [4] | Potency [5] | Potency [6] | outcome [7] | outcome [8] | Potency [9] | Potency [10] | Potency [11] | max response [12] 7.12% and 1.96% | Potency [13] | outcome [14] | outcome [15] | Potency [16] | Potency [17] | outcome [18]

Nc1nc(N)nc(-c2ccccc2)n1
inactive: outcome [19] | outcome [1] | outcome [2] | outcome [3] | outcome [4] | Potency [5] | Potency [6] | outcome [7] | outcome [8] | Potency [9] | Potency [10] | Potency [11] | max response [12] -23.1% and 0.641% | Potency [13] | outcome [14] | outcome [15] | Potency [16] | Potency [17] | outcome [18]

CC(C)OC(=O)COc1ccc(Cl)cc1Cl
inactive: outcome [1] | outcome [2] | outcome [3] | outcome [4] | Potency [5] | Potency [6] | outcome [7] | outcome [8] | Potency [9] | Potency [10] | Potency [11] | max response [12] 8.21% and -2.23% | Potency [13] | outcome [14] | outcome [15] | Potency [16] | Potency [17] | outcome [18]

CCCCCCCCCCCCCCCC(=O)OC(C)C
inactive: outcome [1] | outcome [2] | outcome [3] | outcome [4] | Potency [5] | Potency [6] | outcome [7] | outcome [8] | Potency [9] | Potency [10] | Potency [11] | max response [12] 4.79% and -1.72% | Potency [13] | outcome [14] | outcome [15] | Potency [16] | Potency [17] | outcome [18]
